Screening data: PubChem, National Center for Advancing Translational Sciences (NCATS)
Hits are enriched below; roughly 2.8% of the tested compounds scored in any of these assays.
Six1-Eya2 inh – Six1/Eya2 interaction inhibition | Q15475+O00167 | activity change, % (no concentration beside the values) | 360,000 compounds, 0.56% hits | AlphaScreen GST-Six1/His-Eya2 binding, biochemical; hits give low values; in the data active means activity change below about -65%; inconclusive means mostly about -30% to -63%
Target sequence (O00167 whole entry, looked up): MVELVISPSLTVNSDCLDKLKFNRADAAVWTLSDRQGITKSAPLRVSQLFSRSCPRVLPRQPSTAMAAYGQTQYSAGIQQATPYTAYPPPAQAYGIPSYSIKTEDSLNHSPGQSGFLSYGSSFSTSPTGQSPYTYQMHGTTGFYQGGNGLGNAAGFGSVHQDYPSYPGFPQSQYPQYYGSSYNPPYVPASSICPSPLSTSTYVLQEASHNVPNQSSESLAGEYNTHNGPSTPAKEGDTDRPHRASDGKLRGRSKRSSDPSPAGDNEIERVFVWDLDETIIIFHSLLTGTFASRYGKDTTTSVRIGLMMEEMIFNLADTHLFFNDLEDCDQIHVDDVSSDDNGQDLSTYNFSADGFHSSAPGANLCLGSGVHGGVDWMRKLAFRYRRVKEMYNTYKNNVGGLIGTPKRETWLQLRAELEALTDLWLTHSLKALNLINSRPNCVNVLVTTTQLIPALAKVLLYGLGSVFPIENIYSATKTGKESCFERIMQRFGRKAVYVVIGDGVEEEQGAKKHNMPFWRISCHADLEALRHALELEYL
Target sequence (Q15475 whole entry, looked up): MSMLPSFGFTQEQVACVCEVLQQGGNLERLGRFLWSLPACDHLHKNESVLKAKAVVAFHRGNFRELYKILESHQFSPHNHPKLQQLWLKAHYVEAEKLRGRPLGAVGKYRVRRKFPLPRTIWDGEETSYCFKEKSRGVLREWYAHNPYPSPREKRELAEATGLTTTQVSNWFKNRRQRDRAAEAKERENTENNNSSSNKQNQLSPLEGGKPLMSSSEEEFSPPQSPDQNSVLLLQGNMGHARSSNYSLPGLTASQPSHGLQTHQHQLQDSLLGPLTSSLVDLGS
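AlphaScreen with GST-Six1 and His-Eya2 (5X mix: 250 nM and 500 nM), glutathione donor and nickel acceptor beads; buffer 50 mM Tris pH 8.0, 300 mM NaCl, 1 mM TCEP; 1 h at 37 C in the dark.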
HepG2 viability – HepG2 cytotoxicity, counter-screen for TGF-b inhibitors. HepG2 CAGA-GFP viability, ATP luminescence, 18 h. Potency, µM (doses to about 46.1 µM), usual class: cytotoxic. 410,000 compounds, 0.76% hits. AID 588856
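HepG2 CAGA-GFP cells (1000/well, DMEM with 1% FBS) received compound, then TGF-beta at 500 pg/mL final, and were incubated 18 hours at 37 degrees C. Viability was read by CellTiter-Glo luminescence. Media-only wells were set as complete cell-killing and DMSO as no toxicity.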
TGFb inhibitor – TGF-b pathway inhibition; HepG2 CAGA-GFP TGF-b/SMAD3 reporter, GFP fluorescence, 18 h; TGF-beta stimulated, 500 pg/mL final; 410,000 compounds, 1.2% hits; AID 588855; Potency, µM (highest dose often 46.1 µM), actives largely listed as inhibitors; further: nearly all actives have a fitted effect of over 65% in size
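HEPG2 CAGA-GFP reporter cells (1000/well, DMEM with 1% FBS) received compounds, then recombinant TGF-beta at 500 pg/mL final for 18 hours at 37 degrees C. Per-cell GFP summed per well was normalised to unstimulated and stimulated DMSO controls before curve fitting.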
S2 tox – viability counter-screen for ATXN expression inhibitors | S2 cells (HEK-293 line with an ATXN2-luciferase reporter) viability, CellTiter-Fluor protease fluorescence, 24 h | Potency, µM (titrated, usually from 56.7 µM), actives largely listed as cytotoxic | 400,000 compounds, 0.49% hits | AID 651635; further: nearly all actives have a fitted effect of over 40% in size
ATXN2 expr inh – inhibitors of ATXN2 expression. HEK-293 ATXN2-luciferase reporter, luminescence, 24 h. Potency, µM (highest dose often 57 µM), usual class: inhibitors. 360,000 compounds, 0.72% hits; further: nearly all actives have a fitted effect of over 55% in size
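qHTS (up to 57 uM final) was run with 24 h compound exposure of reporter cells at 37 °C. Each well was multiplexed: SteadyGlo luminescence measured ATXN2-luciferase expression after a fluorogenic Gly-Phe-AFC viability readout (25 uM final).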
CtBP-E1A inh – inhibitors of CtBP/E1A interaction. AlphaScreen GST-E1A/His-CtBP binding, 1536-well; hits give low values. activity change, % (test concentration not listed). 340,000 compounds, 0.49% hits; in the data active means activity change below about -65%; inconclusive means mostly about -30% to -63%
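Protein mix (5X: 125 nM each GST-E1A, His-CtBP) was incubated with pinned compound 2 h at 37 deg C in dark, in 50 mM Tris pH 8.0 buffer with 300 mM NaCl. Glutathione donor and nickel acceptor beads followed; AlphaScreen signal read after 1 h.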
Numbers stand for hits; . = inactive; ? = inconclusive; / = no result shown; ! = a repeat was not active. Unless noted, the call rests on the fitted dose curve; in most records, active means well fitted curve in the direction sought with a large enough effect; inconclusive means small, poorly fitted or top-dose-only effect, or another doubt; inactive means no such curve, though single readings can be large; an effect the other way counts as inactive or inconclusive.

SMILES	Six1-Eya2 inh	HepG2 viability	TGFb inhibitor	S2 tox	ATXN2 expr inh	CtBP-E1A inh
NC(COCc1ccccc1)c1csc(Nc2cc(NCCCO)ncn2)n1 (configuration not stated)	-86.4	.	.	.	.	-86.0
Cc1ccc(C(=O)N/C(=C\c2ccco2)C(=O)NCCCn2ccnc2)cc1	-76.7	.	.	.	.	.
COc1ccc(/C=C/C2=CC(C)(C)NC(=S)N2)cc1OC	.	.	.	.	.	.
O=C1C(NS(=O)(=O)c2ccc(Cl)cc2)=C(N2CCCCC2)C(=O)c2ccccc21	-80.4	.	?	?	.	-81.2
S=c1[nH]nc(-c2ccccn2)n1/N=C/c1ccc(Cl)cc1	-75	.	.	.	.	?
CCOc1ccccc1CNC(=O)c1ccc2c(c1)N(Cc1ccc(C)cc1)CCS2	/	.	/	/	/	/
CC(C)Cc1ccc(-c2ccc3nccn3c2)cc1	.	.	.	?	.	.
COc1ccc(C(=O)N2CCC(c3nc4ccccc4s3)CC2)cc1Cl	/	.	8.9µM	?	?	/
CC(C)(C)S(=O)N1Cc2cc(C(=O)NCc3ccc4c(c3)OCO4)nc(-c3cccc(-c4cc5ccccc5o4)c3)c2[C@@H]1CCO (some centres not stated)	.	.	?	/	22µM	.
Cc1cc(F)c(F)c(C(=O)N2CCN(C)CC2)c1Cl	.	.	.	.	.	.
CC(NC(=O)c1cc(F)ccc1F)c1nnc2n1CCN(Cc1cccs1)CC2 (configuration not stated)	/	/	/	.	/	/
Cc1ccc(N2C(=O)CSC23C(=O)N(CC(=O)NC2CCCCC2)c2ccccc23)cc1 (configuration not stated)	/	.	.	.	.	/
CC(C)CCC(CCNCc1ccccn1)c1ccc2c(c1)OCO2 (configuration not stated)	.	15.8µM	?	?	/	/
COc1ccc(CNC(=O)C2Cc3c(-c4ccccc4)ccnc3O2)cc1OC (configuration not stated)	.	.	.	.	.	.
COc1ccc(/C=C/C(=O)NC(=S)Nc2ccc(S(=O)(=O)Nc3ccc(OC)nn3)cc2)cc1	?	.	.	.	.	-77
Cn1cc(CN(C(=O)Nc2ccccc2)C2CCCCC2)c2ccccc21	/	16µM	?	?	?	/
O=C(CCn1cnc2ccccc2c1=O)NCc1ccccc1Cl	/	.	.	.	.	/
Nc1cc2nsnc2cc1Br	.	.	11µM	.	.	?
O=C(ONc1ccc(N=NC(=O)c2ccccc2O)cc1)c1ccccc1	.	.	.	1.26µM	.	.
O=C(Nc1ccncc1)C1c2ccccc2Oc2ccccc21	.	.	.	.	.	.
COc1cc(Cl)c(CN2CCOc3ccc(CN4CCCCC4CO)cc3C2)cc1OC (configuration not stated)	/	/	/	.	/	/
O=C(NCCc1ccccn1)C1CC12CCN(C(=O)c1c(F)cccc1Cl)CC2 (configuration not stated)	/	/	/	.	/	/
CC(C)c1ccc(/C=N/NC(=O)c2ccccn2)cc1	.	.	.	.	13µM	.
O=C(CCl)N(c1ccccc1)c1ccccc1	.	11µM	?	/	?	.
CN[C@@H](C)[C@H]1[C@H](O)C[C@@]2(C)[C@@H]3CC[C@H]4C(C)(C)[C@@H](NC)CC[C@@]45C[C@@]35CC[C@]12C	/	/	/	/	.	/
SMILES	Six1-Eya2 inh	HepG2 viability	TGFb inhibitor	S2 tox	ATXN2 expr inh	CtBP-E1A inh
CCOC(=O)c1c(C)[nH]c(CCC(=O)NCc2ccccc2Cl)c1C	/	.	.	/	/	/
CCOC(=O)C1CCN(C2=C(NS(=O)(=O)c3ccc(Br)cc3)C(=O)c3ccccc3C2=O)CC1	-79.7	.	17.8µM	17.8µM	/	/
NC(COCc1ccccc1)c1csc(Nc2ccc(S(N)(=O)=O)cc2)n1 (configuration not stated)	.	.	.	.	.	.
CC12CCC3C(CCC4CC(O)CCC43C)C1CC(O)C2 (configuration not stated)	.	.	.	.	.	.
O=C(CCl)Nc1cccc(S(=O)(=O)NC2=NCCCCC2)c1	.	11µM	?	/	/	/
Cc1ccc(CN2CCOc3ccc(CN4CCC(O)(c5cccnc5)CC4)cc3C2)cc1	/	/	/	.	/	/
COc1cc(/C=N\NC(=O)c2ccc(Cn3nc([N+](=O)[O-])c(Cl)c3C)o2)ccc1O	-83.0	.	.	.	.	-84.3
CCc1ccc2nc(N3CCC(C(=O)O)CC3)sc2c1	/	.	.	.	14.1µM	/
CCOC(=O)CSC1=NC(=O)/C(=C/c2ccc(OC)cc2)S1	.	.	?	7.9µM	7.1µM	.
CCCC(=O)N(C)c1ccc(/C=C2\C=Cc3ccccc32)cc1	/	.	.	/	/	/
CC#C[C@]1(O)CC[C@H]2[C@@H]3CCC4=CC(=O)CCC4=C3[C@@H](c3ccc(N(C)C)cc3)C[C@@]21C	?	.	.	.	15µM!	?
Cc1ccn2c(Cc3ccccc3)c(-c3ccccc3)nc2c1	.	.	.	.	.	.
CC(C)CC(N)c1csc(Nc2ncccn2)n1 (configuration not stated)	?	.	11.2µM	?	?	-70.9
CCOC(=O)c1c(NC(=O)CSc2cn(CCNC(=O)c3ccccc3OC)c3ccccc23)sc2c1CCCC2	/	.	?	.	.	/
C=CC(=O)N1C/C(=C/c2ccccc2)C(=O)/C(=C\c2ccccc2)C1	.	1.8µM	2.2µM	9.5µM	6.7µM	.
Cc1ccc(C)c(N=Nc2ccc(O)c3ncccc23)c1	?	.	.	?	?	?
COc1cc(OC)c(OC)cc1/C=C/c1cc(C(=O)O)c2ccccc2n1	.	.	.	.	/	/
O=C(N/N=C/c1cc(Cl)ccc1O)c1cccnc1	-68	.	.	.	?	-91
OB(O)c1ccc(Cl)s1	/	.	.	/	/	/
Cc1cc(C)c2cc3c(N)c(C(=O)Nc4c(C)[nH]c(=O)[nH]c4=O)sc3nc2c1	-71.5	.	.	.	.	.
Cc1nc2ccccc2c(=O)n1NC(=O)/C=C/c1ccc(Br)cc1	.	.	.	.	?	-65.5
NCc1csc(Nc2ncccn2)n1	-72.5	.	.	.	.	-80.6
